# Screens deposited in PubChem by Broad Institute.
# An excerpt weighted towards active compounds, which were near 2.1% of everything screened.
# STK33 inh: inhibitors of human STK33 kinase; ADP-Glo luminescence, MBP substrate; inhibition, % at 12.5 µM; 27,000 tested, 0.44% active; AID 2322; in the data active means inhibition above about 20%
# ID4 SMM: binders of human ID4 protein; P47928; small molecule microarray, Flag-ID4 binding, fluorescence F/B; calls only; 31,000 tested, 1.2% active; AID 624137; call rule not given here;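 further: a binder raises fluorescence above local background on the spot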
# Target sequence (P47928 whole entry, looked up): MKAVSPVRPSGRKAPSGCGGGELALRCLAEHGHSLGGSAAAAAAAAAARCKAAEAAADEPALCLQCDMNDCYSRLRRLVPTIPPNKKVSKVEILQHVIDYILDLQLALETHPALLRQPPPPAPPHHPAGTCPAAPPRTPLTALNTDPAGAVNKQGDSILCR
# mut p53 react: restores mutant p53 pathway signaling in SW480 cells; SW480 PUMA-promoter luciferase, p53 mutant reactivation; AID 624151; activation, % at 9.98 µM; 28,000 tested, 1.5% active; in the data active means activation above about 52%
# A number is an active result; n = inactive; x = no result given; + = active, no number.
SMILES,STK33 inh,ID4 SMM,mut p53 react
COc1ccc(S(=O)(=O)N(C)C[C@@H]2Oc3ccc(NC(=O)Cc4ccccc4)cc3C(=O)N([C@@H](C)CO)C[C@H]2C)cc1,x,n,n
Nc1nc(SCC(=O)N2CCc3ccccc32)n[nH]1,n,n,n
COC(=O)c1c(NC(=S)NCc2ccccn2)sc2c1CCC2,n,n,68
C=C(C)[C@H]1C[C@]2(C)[C@@H](C)C[C@H](O)C[C@H]2[C@H](OC(=O)C=C(C)C)[C@@H]1O,n,x,n
Cc1cc(O)c(C)c2c1Oc1c(C)c(O)cc(C)c1C(=O)O2,23,n,x
C[C@@H]1CN([C@H](C)CO)C(=O)c2cccc(NC(=O)Nc3ccc(C(F)(F)F)cc3)c2O[C@H]1CN(C)S(=O)(=O)c1cccs1,x,n,n
COc1cccc(NC(=O)CNC(=O)c2ccccc2)c1,n,n,57
Cc1cc(C)c(C(=O)/C=C(\N2CCCC2)C(F)(F)F)c(=O)[nH]1,x,n,n
COC(=O)c1c(NC(=S)NCc2cc(C)n(C)n2)sc2c1CCCCCC2,n,n,n
CCc1ccc(OCCSc2nc(C)cc(=O)[nH]2)cc1,n,n,59
CC(Sc1nnc(N)s1)C(=O)Nc1ccc(Cl)cc1 (stereo unspecified),n,n,n
COC(=O)c1cc(-c2ccccc2)sc1NC(=S)Nc1ccn(C)n1,n,n,n
COc1cc(OC)c(NC(=O)CN(C)S(=O)(=O)c2ccc(C)cc2)cc1Cl,n,n,n
CSc1ccccc1NC(=O)C(C)NS(=O)(=O)c1ccccc1 (stereo unspecified),n,n,n
CS(=O)(=O)N(CC(=O)Nc1c(F)cccc1F)c1ccc(Oc2ccccc2)cc1,n,n,n
Cc1ccc(C)c(OCCCCSc2ncccn2)c1Cl,n,n,n
Cc1c(NC(=S)NCc2ccccn2)c(=O)n(-c2ccccc2)n1C,n,n,n
CCOc1ccc(NC(=O)CSc2nnc(-c3ccc(Cl)cc3)n2C)cc1,n,n,n
O=C(CSc1nnc(-c2cccnc2)n1-c1ccccc1)N1CCN(c2ccc(F)cc2)CC1,n,+,n
Cc1c(O)cc(O)c2c1OC(c1ccccc1)CC2=O (stereo unspecified),n,n,x
O=C(CCN1C(=O)c2ccccc2S1(=O)=O)Nc1cccc(Cl)c1Cl,n,n,n
Cc1cccc(C)c1OCC(=O)Nc1ccccc1C#N,n,n,n
COc1cc2c(cc1OC)CN(C(=O)CSc1n[nH]c(N)n1)CC2,n,+,n
Cc1cc(Cl)cc(Br)c1OCCCSc1ncccn1,n,n,132
COCCNC(=O)COc1ccc(OCCNC[C@@H](O)COc2ccccc2)cc1,x,n,n
SMILES,STK33 inh,ID4 SMM,mut p53 react
O=C(CSc1nnc(-c2cccnc2)n1-c1ccccc1)N1CCc2ccccc21,n,n,n
Cc1ccc(NC(=O)CNS(=O)(=O)c2ccccc2)c(C)c1,n,n,n
C[C@H](CO)N1C[C@H](C)[C@@H](CN(C)C(=O)Nc2ccc3c(c2)OCO3)Oc2ccc(NC(=O)c3ccncc3)cc2C1=O,x,n,n
CO[C@@H]1CN(C)C(=O)c2ccc(NC(C)=O)cc2OC[C@@H](C)N(CCc2ccccc2)C[C@H]1C,x,+,x
CCOc1ccc(-c2nnc(SCC(=O)c3ccccc3N)n2C)cc1,n,n,67
O=C(O)COc1ccc(OCCNC[C@@H](O)COc2ccccc2)cc1,x,+,n
CCCC(=O)Nc1ccc2c(c1)OC[C@@H](C)N(CCc1ccccc1)C[C@@H](C)[C@H](OC)CN(C)C2=O,x,n,x
CCOc1ccc(OCCSc2nc(C)cc(=O)[nH]2)cc1,x,n,n
Cc1ccc(OCC(=O)Nc2ccc(-c3nc4ccccc4s3)c(O)c2)c(C)c1,n,n,n
Cc1c(NC(=S)NCCc2c[nH]c3ccccc23)c(=O)n(-c2ccccc2)n1C,n,+,n
Cc1ccc(OCC(=O)Nc2ccccc2C#N)cc1C,n,n,83
COc1ccc(-c2csc3ncn(CC(N)=O)c(=O)c23)cc1OC,n,n,n
C[C@H]1CN([C@@H](C)CO)C(=O)c2cc(NS(=O)(=O)c3cccs3)ccc2O[C@@H]1CN(C)C,n,n,n
O=C(CCN1C(=O)c2ccccc2S1(=O)=O)NCc1ccco1,n,+,n
COc1ccc(C(=O)NCC(=O)Nc2cccc(C(F)(F)F)c2)cc1,n,n,n
COC(=O)c1cc(-c2ccccc2)sc1NC(=S)Nc1cn(C)nc1C,n,+,n
COc1ccc(-c2csc3ncn(CC(=O)Nc4sc5c(c4C#N)CCC5)c(=O)c23)cc1OC,n,+,n
C[C@@H]1CN([C@H](C)CO)C(=O)Cc2cc(NC(=O)C3CC3)ccc2O[C@H]1CN(C)C(=O)Nc1ccc(C(F)(F)F)cc1,n,x,x
C[C@@H]1CN([C@@H](C)CO)C(=O)c2cc(NC(=O)Cc3ccccc3)ccc2O[C@@H](C)CCCCO[C@@H]1CN(C)C,x,n,n
CCS(=O)(=O)N[C@H]1C=C[C@@H](CC(=O)Nc2ccc(-c3ccccc3)cc2)O[C@H]1CO,x,n,x
